Assay outcomes deposited in PubChem BioAssay by Sanford-Burnham Center for Chemical Genomics.
The sample as a whole holds a higher share of hits than the screen did.
VHR inh color: inhibitors of human VHR1 phosphatase (DUSP3); P51452; recombinant VHR phosphatase, colorimetric substrate read-out; inhibition, % at 20 µM; 50,000 tested, 0.7% active; AID 1992; in the data active = inhibition above about 60%
Target sequence (P51452 whole entry, looked up): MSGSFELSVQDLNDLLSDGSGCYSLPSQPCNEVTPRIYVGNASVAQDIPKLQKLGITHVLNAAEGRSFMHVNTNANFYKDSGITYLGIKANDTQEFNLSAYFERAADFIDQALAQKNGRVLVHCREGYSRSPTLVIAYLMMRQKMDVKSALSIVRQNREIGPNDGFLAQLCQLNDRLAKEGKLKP
The depositor's hits bear a star.

SMILES	VHR inh color
CC(=O)Nc1ccccc1NC(=O)Cc1cccs1	3
Cc1ccc(Cl)cc1NC(=O)c1c(-c2ccccc2)noc1C	-5
CC(=O)Nc1ccc(S(=O)(=O)Nc2ccc(Cl)c(Cl)c2)cc1	1
CCC(=O)N1c2ccccc2NC2=C(C(=O)CC(c3ccccc3)C2)C1c1cccc(Br)c1 (centres undefined)	4
COc1ccc(C2CC(=O)C3=C(C2)Nc2ccccc2NC3c2ccccc2)cc1 (centres undefined)	23
COc1ccc(C2/C(=C(\O)c3ccccc3)C(=O)C(=O)N2c2cccc(Cl)c2)cc1OC (centres undefined)	11
CCOc1cc(/C=N/n2cnnc2)cc(Cl)c1OCCOc1cc(C)ccc1C(C)C	110*
CCOC(=O)C1=C(O)/C(=C/c2ccccc2)SC1=Nc1ccccc1	-2
CC(C)=C1C(=O)NN(c2cccc(Br)c2)C1=O	81*
Cc1nc(C)c(-c2csc(Nc3ccc(O)cc3)n2)s1	68
O=C(O)c1cccc2c1NC(c1ccc([N+](=O)[O-])cc1)C1CC=CC21 (centres undefined)	49
N#Cc1cnc(N)c(C#N)c1Nc1ccccc1	-13
Cc1cc(NS(=O)(=O)c2ccc(Nc3nc(-c4ccccn4)cs3)cc2)no1	3
COC(=O)c1cc(NC(=O)c2cccc3c(Br)cccc23)cc(C(=O)OC)c1	-14
CCc1ccc(N2C(=O)/C(=C/c3ccc(I)o3)C(=O)NC2=S)cc1	42
Cc1ccc(NC(=O)C(=O)NCCN2CCN(S(=O)(=O)c3ccc([N+](=O)[O-])cc3)CC2)cc1	-17
COc1ccccc1NC(=O)C1C2C3CCC(C3)C12 (centres undefined)	-23
Cc1ccc(N2C(=O)C=CC2=O)c(Br)c1	55
COC(=O)C1=C(C)NC(=O)NC1c1ccc(SC)cc1 (centres undefined)	2
Cc1cccc(N2C(=O)NC(=O)/C(=C/c3cccn3-c3ccc([N+](=O)[O-])cc3)C2=O)c1	-2
CC1=C(C(=O)OCc2ccccc2)C(c2ccccc2[N+](=O)[O-])CC(=O)N1 (centres undefined)	97*
CCN1C(=O)/C(=C\c2cc(Cl)ccc2OCc2ccccc2)SC1=S	105*
CCOC(=O)/C=C(\C)Nc1cc(-c2ccc(Cl)cc2)[nH]n1	6
O=C(Nc1ccc[n+](CC(=O)c2cc3ccccc3oc2=O)c1)c1ccccc1	1
COc1ccc(-c2nc3cc(N)ccc3o2)cc1OC	-1
SMILES	VHR inh color
Cc1cc(C)c(C(=O)C(C)N)c(C)c1 (centres undefined)	-36
O=C(c1ccc(F)cc1)N1CCN(Cc2ccc3c(c2)OCO3)CC1	0
O=C(COc1ccc(Cl)cc1Cl)n1cc([N+](=O)[O-])cn1	10
C=CCN1C(=O)NC(=O)C(=Cc2cccn2C)C1=O	-6
CCOC(=O)CNC(=O)c1cc([N+](=O)[O-])ccc1Cl	-41
Cc1ccccc1OCC(=O)Nc1nc(-c2ccc(Br)cc2)cs1	-16
O=C(c1cccnc1)N1N=C(c2ccc([N+](=O)[O-])cc2)CC1(O)C(F)(F)F (centres undefined)	-13
O=C1CC(c2ccc(Cl)cc2)CC2=C1C(c1ccc3c(c1)OCO3)Nc1ccccc1N2 (centres undefined)	-20
CCOc1cc(N2CCOCC2)c(OCC)cc1N	88*
CCOc1cccc(=O)c2c(C)[nH]c(C)c12	75*
COc1ccc(C(=O)c2ccc(OC)c(N)c2)cc1N	5
Cc1cccc(OCC(=O)Nc2ccccc2C(F)(F)F)c1	-22
Fc1ccc(CN2CCN(Cc3cccc(Br)c3)CC2)cc1	4
O=C(COc1ccc2ccccc2c1)N1CCN(Cc2ccc3c(c2)OCO3)CC1	6
CCN1C(=O)/C(=C\c2ccc(-c3ccccc3Cl)o2)SC1=S	-3
O=C(/C=C/c1ccco1)NC(=S)NCc1ccccc1	75*
COCCOC(=O)c1c(C)oc2ccc(OCc3ccccc3F)cc12	-9
CCOC(=O)c1[nH]cnc1C(=O)Nc1ccc(Br)cc1	-22
O=C1NC(=S)N(c2cccc(Br)c2)C(=O)/C1=C/c1ccc(-c2ccc(C(=O)O)cc2)o1	92
O=C1NC(=O)N(c2ccccc2)C(=O)/C1=C/c1ccc(N2CCCC2)cc1	20
COc1ccc(N(CC(=O)NC(C)c2ccccc2)S(=O)(=O)c2ccc(OC)c(OC)c2)cc1 (centres undefined)	-20
O=C(CSc1nc2ccccc2n1Cc1ccccc1)N/N=C/c1cccs1	-3
Cc1ccc(Sc2ccc(/C=c3\sc4nc5ccccc5n4c3=O)o2)cc1	5
CCc1cc2c(NCCc3ccc(OC)c(OC)c3)ncnc2s1	-2
O=S(=O)(c1ccc2c(c1)OCCO2)N1CCCC1	-19
SMILES	VHR inh color
Cc1ccnc(NC(=O)Cc2ccc(Br)cc2)c1	-6
CCc1ccccc1N(CC(=O)Nc1ccc(C)c(C)c1)S(C)(=O)=O	27
COc1ccc(N2Cc3ccc(C(=O)N/N=C\c4ccc(Br)cc4)cc3C2)cc1	-15
CC(Oc1ccc2oc(-c3ccccc3)c(C(=O)O)c2c1)C(=O)O (centres undefined)	81*
O=C(CN1CCCCC1)OCC1CCCO1 (centres undefined)	-18
COc1ccc(NC(=O)C(=O)NCC2CCCO2)cc1Cl (centres undefined)	0
COc1ccc2c(c1)c(/C=C/c1nc3ccccc3c(=O)n1-c1cccc([N+](=O)[O-])c1)c(C)n2C	25
Nc1cccc(C2=Nc3cccc4cccc(c34)N2)c1	85*
CCOC(=O)C1=NNC2(c3ccc(Cl)cc3)C(=O)N(c3cccc(OC)c3)C(=O)C12 (centres undefined)	100*
CCOC(=O)c1c(N)sc(C)c1-c1ccc(CC(C)C)cc1	64*
CCOC(=O)c1c(NC(=O)c2ccc(C)c([N+](=O)[O-])c2)sc(C(=O)Nc2ccccc2OC)c1C	116*
Cc1ccc(/C=C(\C#N)c2nc(-c3cccc([N+](=O)[O-])c3)cs2)o1	21
C=CCOc1ccc(-c2nc3sc4c(c3c(=O)[nH]2)CCCC4)cc1OC	16
Cc1ccc(C)n1-c1cc(C(=O)O)cc(C(=O)O)c1	26
O=C1C2C(c3ccc([N+](=O)[O-])cc3)OC3(C(=O)c4ccccc4C3=O)C2C(=O)N1c1ccc(Cl)cc1 (centres undefined)	-12
COc1ccc(N2C(=O)/C(=C/c3cc(Cl)cc(Cl)c3O)C(=O)NC2=S)cc1	17
CCC(=O)N1c2ccccc2NC2=C(C(=O)CC(c3ccccc3)C2)C1c1ccc(F)cc1 (centres undefined)	113*
COc1ccc(C2CC(=O)C3=C(C2)Nc2ccccc2NC3c2ccc(OC)c(OC)c2)cc1 (centres undefined)	7
Nc1sc(=S)nc2sc3c(c12)CCN(Cc1ccccc1)C3	72*
O=C(CSc1nc2ccc([N+](=O)[O-])cc2s1)NCCc1ccccc1	5
CCOc1ccc(N2C(=O)/C(=C/c3ccc(C)o3)C(=O)NC2=S)cc1	23
Cc1ccc(NCc2cccnc2)cc1C	-7
CC1(C(=O)NCc2cccs2)CC1(Br)Br (centres undefined)	-5
COc1ccc(C2CC(=O)C3=C(C2)Nc2ccccc2NC3c2ccc(C)o2)cc1 (centres undefined)	94*
Brc1ccc(C=NN2CCN(Cc3ccccc3)CC2)cc1	0
Cc1cc(=O)oc2cc(OCc3ccc(F)cc3)c(Cl)cc12	-2
Cc1cccc(NC(=O)C2CC2(c2ccccc2)c2ccccc2)c1C (centres undefined)	5
CCOC(=O)C1=C(C)NC(C)=C(C(=O)OC)C1c1ccc(Cl)cc1 (centres undefined)	-15
